Measured potencies and affinities stand elsewhere. Activity calls are given as the source filed them. The limit is not given here; nearly all actives have IC50 up to about 0.91 µM.
Target: Calcium-dependent protein kinase 4 (Plasmodium falciparum (isolate 3D7)) (UniProt Q8IBS5)
Assay: PfCDPK4 kinase inhibitors, biochemical, TCAMS library (AID 1159588)
Details: recombinant PfCDPK4, Kinase-Glo ATP depletion luminescence

Chain of Calcium-dependent protein kinase 4 (Plasmodium falciparum (isolate 3D7)) (Q8IBS5 whole entry, looked up): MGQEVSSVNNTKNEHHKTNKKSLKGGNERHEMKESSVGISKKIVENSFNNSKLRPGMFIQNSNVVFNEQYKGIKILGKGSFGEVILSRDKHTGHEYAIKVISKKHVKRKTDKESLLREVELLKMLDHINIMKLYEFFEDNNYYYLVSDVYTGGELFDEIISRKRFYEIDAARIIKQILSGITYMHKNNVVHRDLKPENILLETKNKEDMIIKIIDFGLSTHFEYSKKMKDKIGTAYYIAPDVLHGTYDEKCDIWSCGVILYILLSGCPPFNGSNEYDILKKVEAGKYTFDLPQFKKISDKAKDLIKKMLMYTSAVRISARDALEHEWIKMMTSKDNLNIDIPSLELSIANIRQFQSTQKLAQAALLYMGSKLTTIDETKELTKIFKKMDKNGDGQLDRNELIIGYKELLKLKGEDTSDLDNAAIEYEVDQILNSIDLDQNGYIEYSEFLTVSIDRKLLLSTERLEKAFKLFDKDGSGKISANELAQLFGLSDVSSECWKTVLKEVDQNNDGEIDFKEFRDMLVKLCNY

outcome, inactive:
O=C(N[C@H]1CCN(Cc2ccc(OCCN3CCNCC3)c(Br)c2)C1)c1ccc(Cl)c(Cl)c1
CCOc1cc(C(=O)NC2CCN(Cc3ccccc3)CC2)ccc1-c1nc2ccc(Cl)cc2[nH]1
O=C(Nc1cccc(-c2ccc(-c3nc4ccccc4[nH]3)cc2)c1)c1cnn2cccnc12
Cc1cccc2[nH]c(-c3ccc(-c4ccc(NC(=O)Nc5cccc(C#N)c5)cc4)cc3)nc12
CCN1CCN(CCCCNc2c3ccccc3nc3ccccc23)CC1
CCc1c(C)nc(-n2nc(C)cc2NC(=O)CC(c2ccccc2)c2ccccc2)[nH]c1=O
Cc1cc(CN2C(=O)C(c3ccccc3)(c3ccccc3)N=C2N)c(C(F)(F)F)o1
CC(=O)Nc1ccc(CN2CCC(NC(=O)c3ccc(-c4cccc(Cl)c4)s3)CC2)cc1
COc1ccc2nccc(NN=Cc3ccccc3[N+](=O)[O-])c2c1
Cc1cc(C(=O)OCC(N)=O)c(C)n1-c1ccc(F)cc1
COc1ccc(Nc2nc(NN=Cc3ccc(-c4ccc([N+](=O)[O-])cc4)o3)nc(Nc3ccccc3)n2)cc1
COc1ccc2nccc([C@@H](O)CN3CCC(NC(=O)c4ccc(Cl)c(Cl)c4)CC3)c2c1
Cc1cccc2[nH]c(-c3ccc(-c4ccc(CN5CCN(CC6CCCN(C)C6)CC5)cc4)cc3)nc12 (stereo not given)
CCOc1ccc(OCCCON2C(N)=NC(N)=NC2(C)C)cc1
Cc1cccc(-n2nc(C)c3c2NC(=O)CC3C(=O)c2ccc(Cl)s2)c1 (stereo not given)
CCN(CCCN1CCCCC1)c1cc(C)nc(Nc2cc(Cl)ccc2C)n1
O=C(Nc1ccc(Cl)cn1)c1sc2ccccc2c1O
Nc1c(Cl)cc(C(O)CNCCCCCCOCCc2ccc(CO)s2)cc1Cl (stereo not given)
COc1ccccc1C(C)NCC(=O)Nc1ccccc1Sc1ccccc1 (stereo not given)
COc1ccccc1/C=C/C(=O)N(C)C1CCN(CCCCCNC(=O)/C=C/c2ccc(Cl)c(Cl)c2)C1 (stereo not given)
CC(C)C[C@H](Nc1ccnc(NCC2CCCCC2)n1)C(=O)Nc1ccccc1
CC(=O)C=C1CC(=O)N(C[C@@H](O)[C@H]2O[C@@H]3OC(C)(C)O[C@@H]3[C@H]2O)c2ccccc2N1
Cc1noc(C)c1-c1cccc(CNCc2ccc(-c3cccc(-c4nc5ccccc5[nH]4)c3)cc2)c1
CCNc1cc(C(=O)N[C@@H](Cc2ccccc2)[C@H](O)CNC(CC)c2cccc(Cl)c2)cc(N2CCCC2=O)c1 (stereo not given in full)
CC(C)(C)NC(=O)C(c1ccc(F)cc1)N(C(=O)c1ccc(CN2CCOCC2)o1)c1ccc(C2CCCCC2)cc1 (stereo not given)
Cc1noc(C)c1-c1cccc(CNCc2ccc(-c3ccc(-c4nc5ccc(F)cc5[nH]4)cc3)cc2)c1
O=C1OC2(CCN(C(=O)c3ccc(-n4cnnn4)cc3)CC2)CN1Cc1ccc(Cl)c(Cl)c1
CC(C)(C)C1CCC(C(=O)c2ccc3ccccc3c2O)CC1 (stereo not given)
CCN(CC)CCN(Cc1ccc(-c2ccc(C(F)(F)F)cc2)cc1)C(=O)Cn1c(CCc2cccc(F)c2F)cc(=O)c(C)c1C
O=C(CCc1cccnc1)Nc1cccc(-c2ccc(-c3nc4ccc(C(F)(F)F)cc4[nH]3)s2)c1
CCCNC(=O)Nc1ccc(N(C)c2ccnc(NC3CC3)n2)cc1
NCCCNc1ccc(-c2ccc(NC(=O)Nc3cc(C(F)(F)F)ccc3F)cc2)cn1
Cc1cccc(CN2CCCN(Cc3cccc(C(=O)Nc4ccc(C(C)(C)C)cc4)c3)CC2)c1
CCn1ccc2c(N3CCCC3=O)cc(C(=O)N[C@@H](Cc3ccccc3)[C@H](O)CNC3CCCCC3)cc21
Cc1ccccc1C(=O)Nc1cccc(-c2nc3ncccn3c2C)c1
O=S(=O)(Nc1ccc(CCN2CCCCC2CCN2CCCC2)cc1)c1cccc2cccnc12 (stereo not given)
Cc1cccc2[nH]c(-c3ccc(-c4ccc(CN5CCOCC5)cc4)cc3)nc12
CC(CN1CCN(C)CC1)C(=O)Nc1cccc(-c2cccc(-c3nc4ccccc4[nH]3)c2)c1 (stereo not given)
NC(N)=NCCCN(Cc1ccccc1)c1ccccc1
OCCN1CCN(C(=S)Nc2ccccc2)CC1

From PubChem BioAssay
